Molecules are shown by their SMILES. In all, about 340,000 compounds went through this assay and about 12,000 (3.5%) were called active. A call without a number means that no potency is given here. Roughly 18% stayed inconclusive and do not appear here. This is one part of a sample in which actives are shown more often than they occur. Calls follow the shape of the dose curve; as a rule, active = well fitted inhibition curve with a large enough effect; inconclusive = small, poorly fitted or top-dose-only effect, or another doubt; inactive = no such curve, though single readings can be large or run the other way.

From PubChem BioAssay AID651820 (National Center for Advancing Translational Sciences (NCATS), 2012) come the findings set out here.
Potency is read from the fitted curve at half-maximal effect.

The nature of this assay: qHTS Assay for Inhibitors of Hepatitis C Virus (HCV). Particulars: Huh7.5.1 HCVcc-Cre infection, luciferase reporter, 44 h; series mostly up to 41.8 µM. In outline:
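Compounds are dispensed onto cells plated 4 h earlier at 1,000 per well, with HCVcc-Cre virus (about 0.5 moi) added next. Following 44 h of culture, luminescent signal is measured for 15 sec after 15 min with substrate at room temperature.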
(Quantitative high-throughput screening tests each substance at several concentrations.)
As to `C/[N+]([O-])=C\c1ccc([N+](=O)[O-])o1`, the Potency result is “inactive”. Still for that read-out and setting: in the case of `O=c1c(Cl)c(NC2CC2)cnn1-c1ccccc1` it was “inactive”. The same measure, in the same setting: in the case of `COCCn1c(SC(C)C(=O)NC2CC2)nnc1-c1cccc(C)c1` (centres undefined) it was “inactive”. Consider `O=C(Cn1cnc2ccccc2c1=O)NNC(=O)c1ccccc1F`, for which the Potency entry is “inactive”. As for `O=c1[nH]c(-c2cccs2)nc2ccccc12`, the Potency entry is “inactive”. On the same count and under the same terms, in the case of `COc1ccc(-c2c(C)cc3oc(=O)cc(-c4ccccc4)c3c2C)cc1OC` it was 11.2 µM (active); in that of `N#CCN(C(=O)COC(=O)C1CC2CCCC(C1)C2=O)c1ccccc1` (centres undefined), “inactive”; in that of `N/C(=N\OC(=O)CCc1ccccc1)c1cccnc1`, “inactive”. As for `NCCN1CCN2C(=O)CN(C(=O)c3ccccc3)CC12` (centres undefined), the Potency result is “inactive”.

As for `CCOC(=O)C(C)n1cnc2sc(C)c(C)c2c1=O` (centres undefined), the Potency entry is “inactive”. Same read-out and setting: in the case of `COc1cc(OC)c(C(=O)NNC(=O)c2ccccc2-n2cccc2)cc1OC` it was “inactive”; in that of `COc1cccc(CNC(C)C(=O)Nc2ccc(S(=O)(=O)N3CCCC3)cc2)c1` (centres undefined), “inactive”; in that of `CCc1cc2c(NC3CCCC3)ncnc2s1`, 10 µM (active). On the same count and under the same terms, in the case of `O=C(NCCCc1ccccc1)C(=O)NCC1OCCN1S(=O)(=O)c1ccccc1` (centres undefined) it was “inactive”; in that of `Cc1cc(C(=O)OCC(=O)Nc2ccccc2Cl)c(C)o1`, “inactive”. The same measure, in the same setting: in the case of `O=C(NCC1(N2CCCCC2)CCCCC1)c1cccc(S(=O)(=O)Nc2ccccc2Cl)c1` it was “inactive”; in that of `CN1CCN(S(=O)(=O)c2cccc(C(=O)N3CCc4ccccc43)c2)CC1`, “inactive”; in that of `CCN(C(=O)CSc1nnnn1-c1ccccc1OC)C1CCS(=O)(=O)C1` (centres undefined), “inactive”. On to `O=C(c1ccc(Cl)cc1)c1ccc(OCC(O)CN2CCCCC2)cc1` (centres undefined), for which the Potency is 14.1 µM (active). On the same count and under the same terms, under `COc1ccccc1N(C)S(=O)(=O)c1ccc(C(=O)N2CCC(C(N)=O)CC2)cc1` stands “inactive”. Take `CCN(CC)CCNC(=O)Cn1cnc2sc(C)c(S(=O)(=O)N3CCOCC3)c2c1=O`: the Potency result is “inactive”. Consider `Cn1c(=N)n(CC(O)c2cccs2)c2ccccc21` (centres undefined), for which the Potency result is “inactive”. The same measure, in the same setting: in the case of `CCOc1ccc(-c2n[nH]c(C)c2-c2ccccn2)c(O)c1` it was “inactive”. Same read-out and setting: in the case of `Cc1ccc(-n2nc3c(=O)n(C(C)C(=O)NCc4ccc5c(c4)OCO5)nc(C)c3c2C)cc1` (centres undefined) it was 11.2 µM (active); in that of `COC(=O)C1=C(c2cc3ccccc3s2)C[C@@H]2CC[C@H]1N2C(=O)NC(C)C`, “inactive”; in that of `COc1cccc(NC(=O)COC(=O)c2ccc3ccccc3n2)c1`, “inactive”. Still for that read-out and setting: in the case of `CCc1ccc(-c2nn(-c3ccccc3)cc2CSC(=N)N)cc1` it was 10 µM (active).

For `COc1ccc(S(=O)(=O)Nc2ccc(S(=O)(=O)N3CCCCC3)cc2)cc1OC`, the Potency result was “inactive”. The same measure, in the same setting: under `Cc1ccc(C(=O)Nc2ncccc2C)cc1S(=O)(=O)N1CCOCC1` stands “inactive”. As to `c1ccc(Cc2ccc(OCCn3ccnc3)cc2)cc1`, the Potency was 12.6 µM (active). For the compound `Cc1cccc(NC(=O)c2ccc([N+](=O)[O-])o2)c1`, the Potency is 3.55 µM (active). Same read-out and setting: in the case of `CCOC(=O)CCCN1CC(O)=C(c2nc3ccccc3s2)C1=N` it was “inactive”. On the same count and under the same terms, in the case of `CC(=NNC(=O)c1ccncc1)c1ccc(Cl)c(Cl)c1` it was “inactive”. Take `CCCCn1c(=S)[nH]c2ccccc2c1=O`: the Potency entry is “inactive”. Regarding `Cc1cc2nc3n(c2cc1C)CC1CC(C(=O)NCCC(C)C)N(C)C31` (centres undefined), the Potency result is “inactive”. With `C#CCOCCOCCOCCNc1nc(N2CCN(C(=O)Cn3cc(CCO)nn3)CC2)nc(N2CCN(C(=O)Cn3cc(CCCN=C(N)N)nn3)CC2)n1`, the Potency result is “inactive”. Regarding `CCC[C@H]1CCCC/C=C\CCCC(=O)OCCN1C(=O)OC(C)(C)C`, the Potency entry is “inactive”. Still for that read-out and setting: in the case of `CC(C)Oc1ccc(C(=O)NCC(=O)Nc2ccc3c(c2)CCC3)cc1` it was “inactive”; in that of `CC(C)NC(=O)Nc1cccc2c1O[C@@H](CN(C)S(=O)(=O)c1ccc(F)cc1)[C@@H](C)CN([C@H](C)CO)C2=O`, “inactive”; in that of `COc1ccc(Nc2nc(-c3cccnc3)nc3ccccc23)cn1`, 7.94 µM (active).

Turning to `COc1ccc(/C=C/C(=O)c2ccc(OC)cc2O)cc1`, the activity change, negative = inhibition is 1.23% [at 8.37 µM] (inactive). `O=S(=O)(c1ccccc1)N1CCC(c2ccccc2)CC1`: the Potency result is “inactive”. The same measure, in the same setting: under `CCC(C)NCCOCCOc1ccc(Br)cc1C` (centres undefined) stands 11.2 µM (active).

Take `O=C(Nc1cc(-c2nn(CC(=O)N3CCCCC3)c(=O)c3ccccc23)ccc1N1CCOCC1)c1ccc(Cl)cc1`: the Potency entry was “inactive”. On the same count and under the same terms, under `OCCCNc1nccc(-c2cc(Nc3cccc(Cl)c3)ncn2)n1` stands 2.82 µM (active); under `COc1ccc(C(=O)C(C)OC(=O)c2cccc(S(=O)(=O)Nc3c(C)n(C)n(-c4ccccc4)c3=O)c2)cc1` (centres undefined), “inactive”. On the same count and under the same terms, under `CC(NC(=O)c1cccc(S(=O)(=O)N2CCc3ccccc3C2)c1)c1ccco1` (centres undefined) stands “inactive”. Still for that read-out and setting: in the case of `O=C(O)CN1CCN(C(c2ccccc2)c2ccccc2)CC1` it was “inactive”; in that of `CN(CC(=O)NC(=O)Nc1ccccc1F)Cc1ccccc1`, “inactive”. With `C=CCC(NC(=O)Cc1ccccc1)C(=O)NCCC` (centres undefined), the Potency entry was “inactive”. The same measure, in the same setting: in the case of `Cc1c(Cc2ccccc2)c(=O)oc2cc(OCC(N)=O)ccc12` it was “inactive”. The same measure, in the same setting: in the case of `Cc1ccc(C(=O)O)c(NC=O)c1OCc1ccccc1` it was “inactive”; in that of `CCCOc1ccc(C(=O)C(CCC(CNCC)C(=O)c2ccc(OCCC)cc2)CNCC)cc1` (centres undefined), 5.01 µM (active); in that of `Cc1cc(=O)oc2ccc(OCC(=O)O)cc12`, “inactive”. `COc1ccc(S(=O)(=O)NC(C)C)cc1C(=O)NC1CCCCC1`: the Potency result is “inactive”.

As for `COc1cccc(NC(=O)CSc2nccn(-c3ccc4c(c3)OCCO4)c2=O)c1`, the Potency result was “inactive”. As for `CCN1C[C@@H]2[C@@H]3C(=O)N(Cc4ccccc4)C(=O)[C@@H]3[C@](Cc3ccccc3)(C(=O)OC)N2C1=NC1CCCCC1`, the activity change, negative = inhibition was 11.2% [at 8.37 µM] (inactive). For `Cc1ccc(C)c(NC(=O)CN(C)C(=O)c2ccc3ncsc3c2)c1`, the Potency entry was “inactive”. Turning to `CCCc1nc(NCc2ccc3c(c2)OCO3)c2nnn(Cc3ccccc3Cl)c2n1`, the Potency result is “inactive”. The same measure, in the same setting: in the case of `COc1ccc(-c2c(-c3cc(OC)cc(OC)c3)n(C)c3ccc(-c4ccn[nH]4)cc23)cc1` it was 11.2 µM (active); in that of `N#CC1(Nc2ccc(-c3ccc(Cl)cc3)cc2)CCCC1`, “inactive”. Still for that read-out and setting: in the case of `COc1ccc(NC(=O)Nc2ccc3c(c2)C(=O)N([C@H](C)CO)C[C@H](C)[C@@H](CN(C)C(=O)Nc2ccc4c(c2)OCO4)O3)cc1` it was “inactive”; in that of `Cc1cccc(-n2c(=O)c3c(C)c(C)sc3n(CC(N)=O)c2=O)c1`, “inactive”.

On to `COc1ccc(N2CCN(S(=O)(=O)c3cc4c5c(c3)C(C)C(=O)N5CCC4)CC2)cc1` (centres undefined), for which the activity change, negative = inhibition is 0.733% [at 8.37 µM] (inactive).
